Source: PubChem
PAX8 inh HTS = inhibitors of PAX8 transcriptional activity in RMG-I cells; inhibition, % at 12.6 µM; 360,000 compounds, 1.2% hits; RMG-I TPO-luciferase reporter, SteadyGlo, 24 h;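 active means mean replicate inhibition at least 60% with every replicate also reaching 60%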;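 further: luciferase light reporting Pax8 driven TPO promoter activity; plate controls were median of neutral control wells for no effect and mitoxantrone controls for full effect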
EWS-Fli block = inhibitors of EWS/Fli oncoprotein transcriptional activity; A673 NR0B1-luciferase reporter, viability-normalised; inhibition, % at 12.6 µM; 350,000 compounds, 0.67% hits; AID 651661;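 active means mean inhibition of at least 50% after viability correction, with every replicate also passing that limit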;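 further: firefly luciferase signal divided by Alamar Blue viability fluorescence both relative to DMSO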
LGR2 inh = Drosophila LGR2 receptor signaling inhibition; AID 720647; 380,000 compounds, 0.35% hits; inhibition, % at 9.99 µM; HEK293 LGR2, CRE-luciferase, bursicon-stimulated, 4 h;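 active means drop in luminescence signal, shown as inhibition above about 50% in the replicate tests, limit read from the data, passing the limit was not always enough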;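 further: agonist challenge used bursicon conditioned medium at about half maximal strength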
TWEAK Fn14 block = inhibitors of TWEAK-Fn14 interaction signaling; TWEAK-stimulated Fn14 reporter cells, luciferase luminescence, 8 h; inhibition, % at 10 µM; 360,000 compounds, 2% hits; AID 1159606; in the data active means inhibition above about 50%
EBV LMP1 NFkB = reduces LMP1-driven NF-kappaB luciferase signal; LMP1-induced NF-kappaB luciferase reporter cells, luminescence; inhibition, % at 12.5 µM; 350,000 compounds, 0.69% hits; AID 504558; in the data active means inhibition above about 41%;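 further: 0% = neutral control wells and 100% = reference inhibitor control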
TROY NFkB inh = blocks TROY-dependent signaling in reporter cells. Q293 LMP1-TROYcd NF-kB luciferase reporter, 4 h. inhibition, % at 10 µM. 360,000 compounds, 0.98% hits;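 active means compounds whose plate-normalised and pattern-corrected inhibition of the luciferase reporter signal at the single screening dose is 50% or more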
* hit, by the source's call; ? = inconclusive; nt = no result shown. Shown are actives, neighbours in structure and some others; about 3.1% of the full set was active somewhere.

SMILES	PAX8 inh HTS	EWS-Fli block	LGR2 inh	TWEAK Fn14 block	EBV LMP1 NFkB	TROY NFkB inh
C[C@@H]1CN([C@@H](C)CO)C(=O)c2cc(C#Cc3ccccc3)cnc2O[C@H]1CN(C)CC1CCOCC1	nt	-1	11	nt	nt	nt
COC(=O)C(C)Nc1cccc(Br)c1 (stereo not drawn)	5	-14	-4	7	7	-1
Cn1nc(-c2ccc(N3CCOCC3)c(NS(=O)(=O)c3ccc(Cl)cc3)c2)c2ccccc2c1=O	nt	nt	nt	61*	4	nt
Cc1cccc(/C=C/C(=O)c2ccc([N+](=O)[O-])o2)c1	28	63*	101*	61*	-89	23
Cc1nc2ccccc2n1/N=C/c1ccc([N+](=O)[O-])s1	62*	14	24	70*	-4	4
Cc1nn(-c2ccccc2)c(Cl)c1/C=N/NC(=O)c1[nH]ncc1Br	-98	3	17	53*	-11	28
CCC(CC)C(=O)Nc1cccc(SC)c1	-14	-1	16	nt	nt	nt
O=C(Nc1ccc(-c2nc3ccccc3o2)c(O)c1)c1cc(-n2cnnc2)ccc1Cl	25	nt	nt	66*	-18	38
O=C(C[C@@H]1CC[C@H]2[C@@H](COC[C@H](O)CN2S(=O)(=O)c2cccc(F)c2)O1)NCc1ccncn1	-9	7	25	nt	nt	nt
O=C(c1ccc(S(=O)(=O)c2ccc(F)cc2)c([N+](=O)[O-])c1)N1CCCCCC1	-24	-14	46	77*	19	43
COc1nc(OC)nc(Oc2ccc(Cl)cc2[N+](=O)[O-])n1	1	5	-9	-1	-5	11
CCOc1ccccc1N(C(=O)c1snc(C(N)=O)c1N)C(C(=O)NCc1ccccc1)c1ccc(O)cc1 (stereo not drawn)	32	16	-8	86*	38	1
COc1cccc(-c2ccc([C@@H]3[C@H]4CN(C(=O)NC(C)C)CC(=O)N4[C@H]3CO)cc2)c1	3	-1	-10	nt	nt	nt
COc1ccc2c3c([nH]c2c1)[C@H](CO)N(C(=O)c1ccccn1)CC31CN(S(C)(=O)=O)C1	nt	1	-12	nt	nt	nt
CCN1CCN(CCNC(=O)c2ccc(/C=C3\Sc4ccccc4N(Cc4ccccc4F)C3=O)cc2)CC1	0	10	49	-66	8	65*
COc1ccc(C(=O)COC(=O)CCS(=O)(=O)c2ccc(C)cc2)c(OC)c1	4	0	-5	7	-2	-9
C[C@H](CO)N1C[C@H](C)[C@H](CN(C)S(=O)(=O)c2ccc(F)cc2)Oc2ccc(NC(=O)Nc3ccc(F)cc3)cc2CC1=O	nt	-15	5	nt	nt	nt
O=C([C@@H]1[C@@H](CO)[C@@H]2Cn3c(ccc(-c4ccncc4)c3=O)[C@@H]2N1CCC(F)(F)F)N1CCCCC1	1	-4	0	nt	nt	nt
COc1ccc(CCC(=O)NNC(=O)c2ccc(F)cc2)cc1	1	-3	9	53*	-1	-1
C[C@H](CO)N1C[C@H](C)[C@@H](CN(C)CC2CCOCC2)Oc2ncc(C3=CCCCC3)cc2C1=O	-10	-12	-5	nt	nt	nt
O=C(N/N=C/c1ccc2ncccc2c1)c1ccco1	13	18	55*	70*	48*	51*
CCn1cnc2cc(NCc3ccc(N(C)C)cc3)ccc21	-23	-33	-40	65*	-12	67*
O=C(C[C@H]1CC[C@H]2[C@@H](COC[C@@H](O)CN2S(=O)(=O)c2cccc(F)c2)O1)NC1CCC1	-13	-13	11	nt	nt	nt
Cc1ccc(S(=O)(=O)Nc2cccc3c2O[C@@H](CN(C)S(=O)(=O)c2ccccc2)[C@@H](C)CN([C@@H](C)CO)C3=O)cc1	-26	-12	4	nt	nt	nt
Cc1ccc(S(=O)(=O)/N=C2\C=C(Nc3cccc(C(=O)O)c3)C(=O)c3ccccc32)cc1	-44	-73	-27	94*	-12	-6
C[C@@H]1CN([C@H](C)CO)C(=O)c2cc(NC(=O)Nc3ccc(C(F)(F)F)cc3)ccc2O[C@@H](C)CCCCO[C@H]1CN(C)S(=O)(=O)c1ccc(F)cc1	78*	-6	-3	nt	nt	nt
CCCCN(CCCC)S(=O)(=O)c1ccc(NC(=O)c2ccc([N+](=O)[O-])cc2Cl)cc1	32	nt	?	63*	-5	31
CSc1ncccc1C(=O)OCC(=O)Nc1ccc2c(c1)OCO2	-10	13	7	-16	3	-26
C[C@@H]1CN([C@H](C)CO)C(=O)c2cc(NC(=O)c3ccncc3)ccc2O[C@@H]1CN(C)C(=O)Nc1ccc2c(c1)OCO2	nt	-76	11	nt	nt	nt
CC(=O)Nc1ccc(NC(=O)c2ccc(S(=O)(=O)N(C)c3ccccc3)cc2)cc1	-5	6	2	3	0	20
